Assay outcomes from PubChem.
TSHR ag: agonists of human thyroid stimulating hormone receptor. Potency, µM (series often up to 57.1 µM), hits mostly activators. AID 926. actives 0.48% (n = 73,000). HEK293-CNG-TSHR cells (CNG channel as cAMP sensor), membrane potential dye, cAMP. P16473; active = well fitted activation curve with a large enough effect in the main read-out, with a control signal flat, not every such curve was filed as active; inconclusive = small, poorly fitted or top-dose-only effect, or a change in a side signal; inactive = no such curve, though single readings can be large or run the other way; reference of the percent scale not stated here;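 also: the control signal comes from parental cells without the receptor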
Target sequence (P16473 whole entry, looked up): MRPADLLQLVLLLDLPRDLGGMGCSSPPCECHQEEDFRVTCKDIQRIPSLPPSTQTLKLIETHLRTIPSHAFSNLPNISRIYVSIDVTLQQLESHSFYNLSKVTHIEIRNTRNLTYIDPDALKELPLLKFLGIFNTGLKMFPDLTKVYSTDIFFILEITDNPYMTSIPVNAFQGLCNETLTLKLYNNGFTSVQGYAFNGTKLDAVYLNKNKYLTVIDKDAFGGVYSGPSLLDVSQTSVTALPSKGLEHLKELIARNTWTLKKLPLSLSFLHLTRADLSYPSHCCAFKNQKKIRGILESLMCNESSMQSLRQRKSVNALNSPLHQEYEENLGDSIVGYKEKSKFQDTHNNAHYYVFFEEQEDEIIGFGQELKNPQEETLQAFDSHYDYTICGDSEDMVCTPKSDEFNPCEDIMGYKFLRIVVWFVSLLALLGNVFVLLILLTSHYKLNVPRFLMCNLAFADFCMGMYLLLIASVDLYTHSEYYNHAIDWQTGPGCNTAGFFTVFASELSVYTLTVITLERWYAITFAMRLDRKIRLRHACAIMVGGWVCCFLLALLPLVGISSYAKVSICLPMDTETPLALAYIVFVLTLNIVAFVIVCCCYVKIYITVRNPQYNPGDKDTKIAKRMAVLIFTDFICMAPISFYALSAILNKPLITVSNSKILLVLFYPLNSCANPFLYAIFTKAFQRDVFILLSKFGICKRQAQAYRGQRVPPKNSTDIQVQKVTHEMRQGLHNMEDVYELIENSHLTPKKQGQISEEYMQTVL
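cAMP rise detected as CNG-channel membrane depolarization by fluorescent dye (emission 590 nm), 30 min after compound, following 60 min dye loading containing 100 uM RO 20-1724 at room temperature. Cells: TSHR/CNG HEK 293, with parental CNG HEK 293 as control.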
Bst PK mod: alters activity of Bacillus stearothermophilus pyruvate kinase. Potency, µM. purified pyruvate kinase, luminescence ATP production; ribose 5-phosphate activator present at AC10. actives 1.2% (n = 51,000); in the data active = potency below about 11 µM; inconclusive = mostly about 12 µM to 25 µM;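 the screen sought inhibitors and activators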
HEK293 cAMP ctrl: parental HEK293 cAMP activation (counter-screen); actives 2.5% (n = 73,000); parental HEK293 CNG cAMP sensor, membrane potential fluorescence; Potency, µM (highest dose often 57.1 µM), actives largely listed as activators; also: nearly all actives have a fitted effect of over 55% in size
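Counterscreen for endogenous-receptor signalling: CNG-channel HEK 293 cells report cAMP rise by membrane depolarization. After 60 min dye equilibration with 100 uM RO 20-1724, compounds incubated 30 min before bottom-read fluorescence at 590 nm.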
FLuc inh: inhibitors of firefly luciferase; P08659; purified firefly luciferase, luminescence, 8 min; Potency, µM (highest dose often 57.1 µM), actives largely listed as inhibitors; actives 2.2% (n = 72,000); AID 411; also: nearly all actives have a fitted effect of over 40% in size
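Firefly luciferase (PKLight detection mix) with 10 uM ATP in pH 7.2 imidazole buffer (KCl, MgCl2, Tween 20, BSA). Compounds tested across a concentration series (qHTS). Luminescence read after 8 min at ambient temperature.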
15-hLO inh: blocks human 15-lipoxygenase activity; Potency, µM (highest dose often 57.1 µM), actives largely listed as inhibitors; P16050; purified 15hLO-1, xylenol orange hydroperoxide absorbance; actives 1.4% (n = 74,000); also: nearly all actives have a fitted effect of over 55% in size
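40 nM 15hLO-1 + cpd, 15 min RT; start w/ 50 uM AA (final), 6 min RT; stop/detect w/ 200 uM XO + 300 uM Fe(II) in 50 mM H2SO4, 30 min; A573/A405. Buffer 25 mM Hepes pH 7.5, 0.01% Triton X-100. No-enzyme wells as negative control.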
Tau fil binding: tau filament binding; actives 2% (n = 71,000); Potency, µM (titrated, usually from 57.1 µM); recombinant tau filaments, thioflavin S fluorescence, 15 h; filaments grown with octadecylsulfate alongside compound; AID 596; P10636;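 also: actives lower thioflavin S fluorescence by blocking filaments or displacing dye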
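Tau 2 uM in ThS buffer dispensed; compound added; 60 uM ODS added (finals 1 uM tau, 30 uM ODS); 15 h 37 C; fluor ex450/em510.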
A number is an active result; . = inactive; ? = inconclusive; / = no result shown; [ ] = remark or other dose. Most compounds without a hit are left out; they make up all but 7.8% or so of the library. Unless noted, calls follow the shape of the dose curve; as a rule, active = well fitted curve in the direction sought with a large enough effect; inconclusive = small, poorly fitted or top-dose-only effect, or another doubt; inactive = no such curve, though single readings can be large; an effect the other way counts as inactive or inconclusive.

SMILES	TSHR ag	Bst PK mod	HEK293 cAMP ctrl	FLuc inh	15-hLO inh	Tau fil binding
COC(=O)[C@@]1(Cc2ccccc2)[C@H]2c3cc(C(=O)N4CCCC4)n(CCO)c3C[C@H]2CN1C(=O)c1ccccc1	.	/	.	/	/	.
CN(C)c1ccc(NC(=O)CN2CCN(CC(=O)Nc3ccc(F)cc3)CC2)cc1	.	.	.	.	.	.
Cc1cc(-c2ccc(N3C(=O)CCC3=O)c(C)c2)ccc1N1C(=O)CCC1=O	.	/	.	16µM	.	.
c1ccc(-n2cccc2CNC2CCCCC2)cc1	?	.	25µM	.	.	.
C=CCn1c(SCC(=O)c2cccs2)nc2sc(CC)cc2c1=O	?	/	15.8µM	.	.	.
Cc1ccc2c(c1)N[C@H](c1ccc(C(=O)O)cc1)c1cccn1-2	.[11.4 µM]	/	.[11.4 µM]	.[11.4 µM]	.[11.4 µM]	.[11.4 µM]
Cc1ccc(NC(=O)c2ccco2)cc1C	.	/	.	15.8µM	.	.
Cc1ccccc1NC(=O)c1ccc(NC(=O)c2ccco2)cc1	.	.	.	.	.	.
CCn1c(=O)c(=O)[nH]c2cc(C(=O)N3CCN(c4ccccc4F)CC3)ccc21	?	.	?	.	.	?
CC1CCc2c(nc3ncnn3c2N2CCN(c3ccccc3)CC2)C1 (stereo not drawn)	?	.	25µM	.	.	.
CCOC(=O)c1cc(-c2ccco2)nc2c1c(C)nn2CCC#N	?	.	?	.	?	16µM
CC(=O)NCCNc1ncnc2ccc(-c3c(C)noc3C)cc12	.	/	.	.[2.29 µM]	.	.
COc1ccccc1N(CC(O)CN1C(=O)NC(C)(C)C1=O)S(=O)(=O)c1ccc(C)cc1 (stereo not drawn)	.	/	.	.	.	.
CCOc1cccc(-c2cc(C(=O)N/N=C/c3cccc(OC)c3O)[nH]n2)c1	/	/	.	/	.	/
CC(=O)c1sc2ccccc2c1OC(=O)c1ccco1	.	/	.	.	.	.
COc1ccc(Cl)cc1N=Nc1ncc[nH]1	.	/	.	.	.	40µM
COc1cccc(/C=N/n2cnnc2)c1OCc1ccccc1	.	/	.	.	.	.
O=C(C[C@@H](c1ccccc1)N1CCCCC1)c1ccccc1	.[11.4 µM]	/	.[11.4 µM]	.[11.4 µM]	.[11.4 µM]	.[11.4 µM]
O=C(Nc1ccccc1Cl)N1CCN(c2ccc3nnc(-c4ccccc4)n3n2)CC1	.	/	.	.	.	.
COC(=O)[C@@]1(Cc2ccc(OC)cc2)[C@H]2c3cc(C(=O)N4CCCC4)n(C[C@H](O)CO)c3C[C@H]2CN1C(=O)c1ccccc1	.	/	.	/	/	.
COc1cccc(-c2cncnc2NCc2cccnc2)c1	.	/	.	.[2.29 µM]	16µM	.
O=[N+]([O-])c1cc(Cl)cc2c1nc(NCCO)c1ccccc12	.[11.4 µM]	/	.[11.4 µM]	.[11.4 µM]	.[11.4 µM]	4µM
C[C@@]1(CO)[C@H](O)CC[C@]2(C)[C@@H]1CC[C@H]1C[C@H]3C[C@]12CC[C@]3(O)COC(=O)CN	.[11.4 µM]	/	.[11.4 µM]	.[11.4 µM]	.[11.4 µM]	.[11.4 µM]
COC(=O)[C@@]1(Cc2ccc(F)cc2)[C@H]2c3cc(C(=O)N4CCCC4)n(CC4CC4)c3C[C@H]2CN1C(=O)c1ccccc1	?	/	4µM	/	/	.
CCOc1ccccc1OCC(=O)Nc1nnc(COC)s1	.	.	.	.	.	.
SMILES	TSHR ag	Bst PK mod	HEK293 cAMP ctrl	FLuc inh	15-hLO inh	Tau fil binding
COc1ccc(Cn2c(C)nc3c(c2=O)c2nc4ccccc4nc2n3Cc2ccco2)cc1	?	.	?	.	.	2.5µM
COc1cccc(-c2nc(NCc3ccccc3)c3ccccc3n2)c1	?	/	32µM	.[2.29 µM]	.	.
COc1cccc(/C=N/n2c(C)nc3ccccc32)c1OC	?	?	16µM	.	.	.
CN(C)C(=O)c1ccc(-c2nccc(NCc3cccs3)n2)cc1	.	/	.	.[2.29 µM]	.	.
O=C(O)[C@@H]1CCCN1Cc1c[nH]c2ccccc12	.[11.4 µM]	/	.[11.4 µM]	.[11.4 µM]	.[11.4 µM]	.[11.4 µM]
Cn1c(/N=C/c2c[nH]c3ccccc23)nc2ccccc21	.	0.3	.	0.63µM	.	.
COC(=O)CNC(=O)[C@@]1(C)C=C[C@@H](Cc2ccccc2)N1C(C)=O	.	/	.	/	.	.
O=C(c1csnn1)N1CCC2(CC1)CN(C(c1ccccc1)c1ccccc1)C2	.	/	.	.[11.4 µM]	.	.
CC1Cc2ccccc2N1C(=O)c1cccnc1 (stereo not drawn)	.	.	.	.	.	.
COC(=O)Nc1ccc(C)cc1NC(=O)OC	.	.	.	.	.	.
CCOC(=O)c1cnn(-c2nc(-c3ccccc3)nc3c2COC(C)(C)C3)c1N	25µM	.	.	.	.	.
COc1cccc(-c2nc(NCc3ccccc3OC)c3ccccc3n2)c1	/	/	.	.[2.29 µM]	.	.
Cc1nc(N2CCOCC2)c2nc(-c3ccccc3)n(CC(C)(C)CN(C)C)c2n1	.	/	.	/	.	.
COC(=O)[C@@]1(Cc2ccccc2)[C@H]2c3cc(C(=O)N4CCCC4)n(Cc4ccc(C(F)(F)F)nc4)c3C[C@H]2CN1C(=O)c1ccccc1	?	/	1.6µM	/	/	.
COc1ccc2c(c1)Cc1sc(NC(C)=O)nc1-2	.	?	.	13µM	.	?
C=CCNC(=O)COc1ccc(Br)cc1Cl	.	/	.	.	.	.
Cc1cc(-n2c(C)cc(C(=O)CSc3ncnc4ccccc34)c2C)no1	?	.	7.9µM	.	.	.
Nc1ccc(-c2nc3ccccc3[nH]2)cc1	.	/	.	16µM	.	.
O=C(CN1c2cccc3cccc(c23)S1(=O)=O)NCc1ccc2c(c1)OCO2	.[11.4 µM]	/	.[11.4 µM]	.	.[11.4 µM]	.[11.4 µM]
O=C(Nc1ccccn1)c1ccc(NC(=O)c2ccco2)cc1	.	.	.	25.1µM	.	.
O=C1c2ccccc2C(=O)c2c(Nc3cc4c5c(ccc6c7ccc8c9c(cc(Nc%10cccc%11c%10C(=O)c%10ccccc%10C%11=O)c(c3c56)c97)-c3ccccc3C8=O)C(=O)c3ccccc3-4)cccc21	.[11.4 µM]	/	.[11.4 µM]	.[11.4 µM]	.[11.4 µM]	3.16µM
CCC(C(=O)NCc1ccco1)N(C(=O)CNS(=O)(=O)c1ccc(C)cc1)c1ccccc1OC (stereo not drawn)	?	.	15.8µM	.	.	.
O=C(Oc1cccc2cccnc12)c1ccc(Br)o1	.	.	.	.	.	.
S=c1[nH]nc(COc2ccc(Cl)cc2)o1	.	3.9	.	.	.	.
Cc1[nH]nc2c1C(c1ccccc1)C1=C(CC(C)(C)CC1=O)N2 (stereo not drawn)	?	.	?	.	.	.
O=C1C[C@H](c2ccccc2)[C@@H](c2ccc(Br)cc2)O1	.[11.4 µM]	/	.[11.4 µM]	.[11.4 µM]	.[11.4 µM]	/
CC(C)(C)NC(=O)NC(=O)COc1ccccn1	?	.	10µM	.	.	.
Cn1c(NCc2ccco2)nc2ccccc21	.	.	.	.	.	16µM
